From PubChem BioAssay AID1159580 (chemical genetic matrix, 2015)
“And” between values parts separate entries of the source, which are not always exact repeats. Equal entries are not always repeated. In all, about 5,500 compounds went through this assay and about 2,000 (36%) were called active. Inconclusive results (about 18%) are left out. Cut-off read from the data, not from the text of the source: active = normalized growth mostly below about 0.91 (no sharp cut-off); inconclusive = no clear call, values can overlap the other calls; inactive = mostly above about 0.92. Some of the results follow.

Assay: chemical genetic growth profiling, strain panel (AID 1159580);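 note: tested at 20 µM; growth read once vehicle control cultures reached saturation at 30 °C; 1 = growth at the plate median or of vehicle wells; lower values mean less growth of the strain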
Settings: S. cerevisiae deletion strains, growth OD

Measured: normalized growth

COc1ccc2c(c1OC)C(=O)OC2[C@H]1c2c(cc3c(c2OC)OCO3)CCN1C (some centres not stated)
inactive: locus YAL013W, strain DEP1, stronger effect = lower value 1.01 | locus YAL021C, strain ccr4, stronger effect = lower value 1.02 | locus YAL026C, strain drs2, stronger effect = lower value 1.02 | locus YAL030W, strain snc1, stronger effect = lower value 1.02 | locus YBL061C, strain skt5, stronger effect = lower value 1.01 | locus YBR009C, strain hhf1, stronger effect = lower value 1.02 | locus YBR021W, strain FUR4, stronger effect = lower value 1.01 | locus YBR023C, strain chs3, stronger effect = lower value 1.02 | locus YBR171W, strain sec66, stronger effect = lower value 1.01 | locus YBR229C, strain ROT2, stronger effect = lower value 1.01 | locus YBR231C, strain swc5, stronger effect = lower value 1.01 | locus YBR279W, strain paf1, stronger effect = lower value 1.01 | locus YCL011C, strain gbp2, stronger effect = lower value 1.02 | locus YCL016C, strain dcc1, stronger effect = lower value 1.02 | locus YCL029C, strain bik1, stronger effect = lower value 0.987 | locus YCL061C, strain MRC1, stronger effect = lower value 1.01 | locus YCL069W, strain vba3, stronger effect = lower value 1.01 | locus YCR088W, strain abp1, stronger effect = lower value 1.01 | locus YDL005C, strain med2, stronger effect = lower value 0.995 | locus YDL035C, strain GPR1, stronger effect = lower value 1.01 | locus YDL040C, strain nat1, stronger effect = lower value 1 | locus YDL074C, strain BRE1, stronger effect = lower value 1.04 | locus YDL101C, strain DUN1, stronger effect = lower value 1 | locus YDL134C, strain PPH21, stronger effect = lower value 1.01 | locus YDL185W, strain tfp1, stronger effect = lower value 0.966 | locus YDL192W, strain arf1, stronger effect = lower value 0.968 | locus YDR001C, strain nth1, stronger effect = lower value 1 | locus YDR069C, strain doa4, stronger effect = lower value 1.02 | locus YDR101C, strain arx1, stronger effect = lower value 0.995 | locus YDR137W, strain rgp1, stronger effect = lower value 1.04 | locus YDR159W, strain sac3, stronger effect = lower value 0.953 | locus YDR162C, strain NBP2, stronger effect = lower value 0.983 | locus YDR195W, strain ref2 0.993 | locus YDR297W, strain sur2, stronger effect = lower value 1.02 | locus YDR318W, strain mcm21, stronger effect = lower value 0.965 | locus YDR334W, strain swr1, stronger effect = lower value 1 | locus YDR335W, strain msn5, stronger effect = lower value 1.01 | locus YDR388W, stronger effect = lower value 0.985 | locus YDR392W, strain spt3, stronger effect = lower value 0.892 | locus YDR502C, strain sam2, stronger effect = lower value 0.984 | locus YEL003W, strain gim4, stronger effect = lower value 1.02 | locus YEL037C, strain rad23, stronger effect = lower value 1 | locus YEL061C, strain CIN8 (second series), stronger effect = lower value 0.996 | locus YEL061C, strain CIN8, stronger effect = lower value 1 | locus YER015W, strain faa2, stronger effect = lower value 1.01 | locus YER016W, strain bim1, stronger effect = lower value 1 | locus YER110C, stronger effect = lower value 0.994 | locus YER111C, strain swi4, stronger effect = lower value 1.01 | locus YER155C, strain BEM2 (second series), stronger effect = lower value 0.98 | locus YER155C, strain BEM2, stronger effect = lower value 0.992 | locus YER167W, strain BCK2, stronger effect = lower value 1 | locus YFR010W, strain ubp6, stronger effect = lower value 1 | locus YGL078C, strain dbp3, stronger effect = lower value 0.989 | locus YGL086W, strain mad1, stronger effect = lower value 1.01 | locus YGL167C, strain pmr1, stronger effect = lower value 1.01 | locus YGL173C, strain kem1, stronger effect = lower value 1.01 | locus YGL227W, strain vid30, stronger effect = lower value 1.01 | locus YGL240W, strain doc1, stronger effect = lower value 1.02 | locus YGL248W, strain PDE1, stronger effect = lower value 1.01 | locus YGL253W, strain hxk2, stronger effect = lower value 1.02 | locus YGR135W, strain pre9, stronger effect = lower value 0.986 | locus YGR252W, strain gcn5, stronger effect = lower value 1.19 | locus YHR013C, strain ard1, stronger effect = lower value 1.02 | locus YHR027C, strain rpn1, stronger effect = lower value 1.01 | locus YHR030C, strain SLT2, stronger effect = lower value 0.995 and 0.993 | locus YHR079C, strain IRE1 (second series), stronger effect = lower value 0.978 | locus YHR079C, strain IRE1, stronger effect = lower value 0.999 | locus YHR094C, strain hxt1, stronger effect = lower value 0.988 | locus YHR129C, strain ARP1, stronger effect = lower value 0.999 | locus YHR142W, strain chs7, stronger effect = lower value 1 | locus YHR200W, strain rpn10, stronger effect = lower value 0.98 | locus YIL066C, strain RNR3, stronger effect = lower value 1.01 | locus YIL073C, strain SPO22, stronger effect = lower value 0.857 | locus YIL125W, strain kgd1, stronger effect = lower value 0.986 | locus YIR030C, strain dcg1, stronger effect = lower value 0.997 | locus YJL092W, strain hpr5, stronger effect = lower value 1.01 | locus YJL095W, strain BCK1 (second series), stronger effect = lower value 1.01 | locus YJL095W, strain BCK1, stronger effect = lower value 1.02 and 1 | locus YJL115W, strain asf1, stronger effect = lower value 1.01 | locus YJL129C, strain trk1, stronger effect = lower value 0.995 | locus YJL134W, strain LCB3, stronger effect = lower value 0.996 | locus YJL154C, strain vps35, stronger effect = lower value 1.02 | locus YJL164C, strain tpk1, stronger effect = lower value 1.03 | locus YJL166W, strain qcr8, stronger effect = lower value 1 | locus YJL168C, strain set2, stronger effect = lower value 0.987 | locus YJL187C, strain SWE1 (second series), stronger effect = lower value 0.997 | locus YJL187C, strain SWE1, stronger effect = lower value 1.02
